The nature of assay [1]: CCTE_Padilla_ZF_144hpf_TERATOSCORE: (Legacy) CCTE's 144 Hour Post-fertilization zebrafish Assay Teratoscore, Padilla Lab (AID 2283679).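 As to AC50: zebrafish embryos with chorions exposed by immersion from 6-8 hpf to 5 dpf with daily renewal; teratogenicity score from eye scoring of death hatching and malformations at 144 hpf; higher score means more developmental defects relative to DMSO baseline.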 The method, boiled down: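 Larvae scored by eye at 144 hpf for death, hatching and malformations after a day in clean Hanks'. Before that, daily-renewed exposure at 80 uM (0.4% DMSO, 26C) from roughly 6-8 hpf through 5 dpf, 4 embryos per chemical.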

Assay [2] can be described thus: STM_H9_OrnithineISnorm_perc: Stemina devTOX quickPredict H9 human embryonic stem cell (hESC)-based Assay for Ornithine (ORN) Metabolite Biomarker, Normalized (AID 2283712).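 Also: ornithine released into spent medium during last day measured by mass spectrometry.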 An outline of the steps: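 UPLC-HRMS readout: endogenous ornithine EIC area / 13C-ORN internal standard, then % of 0.1% DMSO median. H9 hESCs (pluripotent), 72h exposure, re-dosed with fresh media q24h; last 24-h spent media, deproteinized in 40% acetonitrile.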

A short description of assay [3]: STM_H9_CystineISnorm_perc: Stemina devTOX quickPredict H9 human embryonic stem cell (hESC)-based Assay for Cystine (CYSS) Metabolite Biomarker, Normalized (AID 2283713). The method, boiled down:
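UPLC-HRMS read-out: endogenous cystine peak area in spent medium, normalized to isotope-labeled internal standard and to median of 0.1% DMSO controls. Pluripotent H9 cells, 72h exposure, daily medium/compound replenishment; medium from last 24h sampled.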

Assay [4] can be described thus: STM_H9_OrnCyssISnorm_ratio: Stemina devTOX quickPredict H9 human embryonic stem cell (hESC)-based Assay for Ornithine (ORN):Cystine (CYSS) Ratio (AID 2283714; active = hit-call score of the fitted dose curve at least 0.9, where 1 is the maximum). The method, boiled down: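 Ratio of internal-standard-normalized ornithine to cystine, measured by UPLC-HRMS in spent media from the last 24 h. H9 cells kept pluripotent, dosed 72 h with daily media and compound renewal; DMSO 0.1% serves as baseline.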

The nature of assay [5]: CEETOX_H295R_MTT_cell_viability: Viability Assessment in the CeeTox HT-H295R MTT Assay (AID 2283718).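 As to AC50: curve fitted both ways so AC50 may mark viability loss or gain.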 The method, boiled down: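 MTT reduction (0.5 mg/ml, 4 h at 37 C; absorbance at 570 and 650 nm) gave viability as background-corrected percent change versus controls. H295R cells had 48 h forskolin (10 uM) prestimulation, then 48 h chemical exposure at 0.1% DMSO.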
The nature of assay [6]: Tanguay_ZF_120hpf_ActivityScore_legacy: (Legacy) Oregon State University Tanguay Lab 120 Hour Post-fertilization zebrafish Assay Score for Activity (AID 2283742; active = hit-call score of the fitted dose curve at least 0.9, where 1 is the maximum;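 as to AC50: dechorionated Tropical 5D wild-type zebrafish embryos held singly per well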). The method, boiled down:
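Binary scoring of mortality and morphology by brightfield at 24 and 120 hpf, summarised into one activity score from 18 components relative to DMSO. Wild-type Tropical 5D zebrafish, chorion removed at 4 hpf, static exposure 6–120 hpf, 28 °C.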

Assay [7] is described as follows: ArunA_CellTiter_hNC: Viability Assessment in the ArunA Biomedical's Oris Neural Crest (hNC) Cell Migration Assay (AID 2283752; active = hit-call score of the fitted dose curve at least 0.9, where 1 is the maximum). An outline of the steps:
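hNC cells (H9 ESC-derived), 60,000/well, Matrigel, LIF + bFGF medium; 16 h 37C attachment; 72 h compound in test medium; CellTiter Aqueous One read-out; loss-of-signal vs DMSO baseline.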

Assay [8] is described as follows: ArunA_CellTiter_hNP: Viability Assessment in the ArunA Biomedical's Oris Neural Crest (hNC) Cell Migration Assay (AID 2283753; active = hit-call score of the fitted dose curve at least 0.9, where 1 is the maximum). The method, boiled down: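 Viability read with CellTiter 96 Aqueous One after 72 h chemical exposure of human hNP1 neuroprogenitors, which were plated on Matrigel in LIF/bFGF medium 16 h beforehand. Endpoint fitted in positive direction relative to DMSO.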

Assay [9] is described as follows: ArunA_Migration_hNP: ArunA Biomedical's Oris Neuroprogenitor (hNP) Cell Migration Assay (AID 2283754; active = hit-call score of the fitted dose curve at least 0.9, where 1 is the maximum). The method, boiled down:
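Readout is calcein-AM fluorescence (ex494/em517) of cells migrating into the detection zone, relative to DMSO. hNP1 cells (H9-derived) grown on Matrigel behind stoppers 16 h, then stoppers pulled and chemical applied 72 h; cytochalasin D as control.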

A word on the AC50: it is the concentration at which the activity in the assay is half-maximal.

Structures are written as SMILES. Values joined by “and” are separate entries in the source; they are usually repeats but may differ in a detail not shown here. Equal entries are not always repeated. Inconclusive results are not listed. Active and inactive are the calls of the source. The calls were made as follows, unless noted: active = hit-call score of the fitted dose curve at least 0.9, where 1 is the maximum; inactive = score below 0.9.

For `O=C(Nc1ccc(Cl)cc1)Nc1ccc(Cl)c(Cl)c1`, the AC50 is 5.19 µM (active) in assay [1], 0.000976 µM (active) in assay [2], 25.9 µM (active) in assay [8] and 1.88 µM (active) in [9]. Besides, the outcome in [3], in assay [4], in assay [5], in [6] and in assay [7] was inactive.

In the case of `CN1C(=O)N(c2ccccc2Br)Cc2cnc(Nc3ccc4c(c3)OCC(CO)O4)nc21` (stereo not drawn), the AC50 in [1] is 4.31 µM (active); in [2], 1.42 µM (active); in [3] it was 1.06 µM (active); in assay [4], 1.18 µM (active); in assay [6], 6.73 µM (active). Also, in assay [5], the molecule was classed as inactive.

As to `O=C1c2ccccc2C(=O)N1CCc1noc(-c2ccc(CN3CCCCCC3)s2)n1`, in assay [1], the AC50 was 20.2 µM (active). The molecule was classed as inactive in assay [5] and in assay [6].

With `CCCCCCCCOC(=O)c1cc(O)c(O)c(O)c1`, the half-maximal activity concentration (AC50) in [1] was 1.43 µM (active); in assay [2] it was 2.13 µM (active); in assay [3], 2.47 µM (active); in [4], 2.54 µM (active); in assay [6] it was 9.16 µM (active); in assay [8], 6.65 µM (active) and 541 nM (active). The AC50 in [9] is 1.02 µM (active) and 675 nM (active). In addition, the result in assay [5] and in [7] was inactive.

Take `COc1ccc2cc(S(=O)(=O)N[C@H](CC(=O)N[C@H](Cc3ccc(CN4[C@H](C)CCC[C@@H]4C)cc3)C(=O)N(C)C(C)C)c3ccc4c(c3)OCO4)ccc2c1`: the AC50 is 52.9 µM (active) in assay [1], 18.4 µM (active) in assay [2], 22.6 µM (active) in assay [3] and 23 µM (active) in assay [4]. Besides, in assay [6], the result was inactive.

As for `CC/C(=C(/CC)c1ccc(O)cc1)c1ccc(O)cc1`, the figures for the AC50 in assay [1], in [5] and in assay [6] were 5.03 µM (active), 24.4 µM (active) and 28.5 µM (active), respectively. Further, the result in assay [2], in assay [3] and in assay [4] was inactive.

With `Cc1occc1C(=O)Nc1ccc(C(=O)N2CCC(F)(F)/C(=C\C(=O)N3CCC(N4CCCCC4)CC3)c3ccccc32)cc1`, the result in [1] and in [6] was inactive.

For the molecule `O=C(OCCCCCCOC(=O)c1ccccc1)c1ccccc1`, the AC50 in assay [1] was 12.9 µM (active). The molecule was called inactive in assay [6].

For `C[C@]12CC[C@@H]3c4ccc(O)cc4CC[C@H]3[C@@H]1CCC2=O`, the outcome in assay [1], in assay [5] and in assay [6] was inactive.

As for `CN(C)C(=O)C1(N2CCCCC2)CCN(CC[C@@]2(c3ccc(Cl)c(Cl)c3)CN(C(=O)c3ccccc3)CCO2)CC1`, the AC50 in assay [1] was 15 µM (active); in assay [2] it was 8.19 µM (active); in assay [4], 8.17 µM (active); in [6], 16.2 µM (active). The result in assay [3] was inactive.

As to `COc1cccc([C@H](O)C2CCN(CCc3ccc(F)cc3)CC2)c1OC`, the results for the AC50 in [1], in assay [3] and in assay [4] were 124 µM (active), 6.34 µM (active) and 10 µM (active), respectively. Besides, the result in assay [2], in assay [5] and in assay [6] was inactive.

For the molecule `CC(=O)N1CCN(c2ccc(OC[C@H]3CO[C@](Cn4ccnc4)(c4ccc(Cl)cc4Cl)O3)cc2)CC1`, the half-maximal activity concentration (AC50) was 14.3 µM (active) in assay [1], 8.18 µM (active) in [2], 1.58 µM (active) in assay [3] and 2.35 µM (active) in assay [4]. The call in [5] and in assay [6] was inactive.

Regarding `c1ccc(C[n+]2cccc3ccccc32)cc1`, the call in assay [1], in assay [5] and in [6] was inactive.

`C[C@]12CC[C@@H]3c4ccc(O)cc4CC[C@H]3[C@@H]1CC[C@H]2O`: in assay [1], the AC50 is 15 µM (active). Besides, the molecule was called inactive in assay [5] and in [6].

`Clc1cc(Cl)c2c(c1)N=C1CCCCCN1C2`: the AC50 in [1] is 12.2 µM (active); in [6], 18 µM (active). In addition, the outcome in assay [2], in assay [3], in [4] and in [5] was inactive.

In the case of `O=c1ccc2ccccc2o1`, the call in assay [1] and in assay [6] was inactive.

On to `Cc1cn([C@H]2C[C@H](N=[N+]=[N-])[C@@H](CO)O2)c(=O)[nH]c1=O`, for which the call in assay [1], in assay [2] and in assay [6] was inactive. Moreover, the AC50 was 2.32 µM (active) in assay [3] and 4.02 µM (active) in assay [4].

`CN(C[C@@H](CC[N+]12CCC(C3CCCCC3)(CC1)CC2)c1ccc(Cl)c(Cl)c1)C(=O)c1cc(C(F)(F)F)cc(C(F)(F)F)c1`: the AC50 is 4.91 µM (active) in assay [1]; 7.48 µM (active) in assay [2]; 16.4 µM (active) in assay [3]; 14.4 µM (active) in [4]; 46.9 µM (active) in [6].

With `CC[C@H](NC(=O)c1cc(F)ccc1NS(=O)(=O)c1cccc2cccnc12)c1ccccc1`, the molecule was classed as inactive in assay [1], in assay [2], in [3] and in assay [6].

As for `CCCCOC(=O)c1ccc(O)cc1`, the AC50 is 5.07 µM (active) in assay [1], 42.3 µM (active) in assay [2] and 41 µM (active) in assay [6]. The result in assay [3], in assay [4] and in [5] was inactive.

In the case of `CN(C)c1ccc(C(=C2C=CC(=[N+](C)C)C=C2)c2ccc(N(C)C)cc2)cc1`, the concentration at half-maximal activity (AC50) is 0.477 µM (active) in [1]; 0.592 µM (active) in assay [2]; 0.817 µM (active) in [3]; 0.723 µM (active) in [4]; 1.66 µM (active) in assay [6].

Regarding `Cc1oc2c(NC(=O)c3c(Cl)cccc3Cl)cccc2c1C(C)(C)O`, the AC50 in assay [1] was 8.93 µM (active); in assay [6], 45.5 µM (active). Further, in [5], the molecule was classed as inactive.

For the molecule `CC(C)(c1cc(Br)c(O)c(Br)c1)c1cc(Br)c(O)c(Br)c1`, the AC50 was 4.24 µM (active) in [1] and 1.99 µM (active) in assay [6]. The outcome in assay [2], in [3], in assay [4], in assay [5] and in assay [8] was inactive.

Take `Cc1cc(F)ccc1-c1cc(N2CC[C@@H](O)[C@H]2CO)ncc1N(C)C(=O)C(C)(C)c1cc(C(F)(F)F)cc(C(F)(F)F)c1`: the AC50 in assay [1] was 4.05 µM (active). Besides, the call in assay [6] was inactive.

The values are drawn from PubChem BioAssay (EPA / NIEHS).
